SW480 rereplic = A quantitative high throughput screen for small molecules that induce DNA re-replication in SW480 colon adenocarcinoma cells | SW480 DNA re-replication, Hoechst DNA content imaging, 48 h | Potency, µM (series often up to 46.1 µM), without a hit: at the highest dose re-replication activation, usual class: activators | 340,000 tested, 1.8% active; further: % of control where 0% means no effect; nearly all actives have a fitted effect of over 55% in size
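SW480 cells exposed to compounds for 48 hr at 37 C, 5% CO2, then Hoechst-stained 40 min. Nuclear DNA content imaged by fluorescence scanning (405 nm excitation, 500-530 nm emission); re-replication scored as increased high-intensity nuclei.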
HT1080 IDH1KD tx = qHTS for induction of synthetic lethality in tumor cells producing 2HG: qHTS for the HT-1080-IDH1KD cell line; Potency, µM (top dose mostly 46.1 µM), for the others: at the top dose activity, negative = toxicity, actives largely listed as cytotoxic; 360,000 tested, 2% active; HT-1080 IDH1 knockdown viability, ATP luminescence, 48 h;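 further: 0% = DMSO wells and -100% = cell-free medium wells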
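In this qHTS, HT-1080 cells depleted of IDH1 are exposed for 48 h at 37 °C to compound titrations. Toxicity is scored from CellTiter-Glo luminescence, with DMSO as full viability and medium alone as none.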
KB-V1 cytotox = qHTS assay for MDR1-selective chemotherapeutics: Primary screen using the drug-selected MDR subline cells KB-V1. KB-V1 MDR cells viability, CellTiter-Glo, 72 h. Potency, µM (highest dose often 46.1 µM), hits mostly cytotoxic. 400,000 tested, 3.4% active; further: on the % scale 0 is the no-effect control and ±100 the full control effect; nearly all actives have a fitted effect of over 60% in size
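Potencies derive from concentration-effect curves fitted to normalized luminescence (CellTiter-Glo) of KB-V1 cells treated for 72 h at 37 degrees C in phenol-red-free DMEM containing 10% FBS.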
MCF10A rereplic = A quantitative high throughput screen for small molecules that induce DNA re-replication in MCF 10a normal breast cells | 350,000 tested, 2.9% active | Potency, µM (series often up to 46.1 µM), for the others: top-dose activity, positive = re-replication, most hits filed as activators | MCF 10A DNA re-replication, Hoechst nuclear intensity, 48 h; further: % of control where 0% means no effect; nearly all actives have a fitted effect of over 50% in size
HT1080-NT tox = qHTS for induction of synthetic lethality in tumor cells producing 2HG: qHTS for the HT-1080-NT fibrosarcoma cell line | HT-1080-NT fibrosarcoma viability, CellTiter-Glo ATP luminescence, 48 h | Potency, µM (series often up to 46.1 µM), inactives show at the highest dose activity, negative = less viability, actives largely listed as cytotoxic | 360,000 tested, 1.6% active | AID 686970, 2013;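 further: NT is the 2HG producing partner of a matched IDH1 knockdown line; 0% = DMSO-treated cells and -100% = media-only wells without cells; nearly all actives have a fitted effect of over 55% in size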
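Viability of the 2HG-overproducing fibrosarcoma line after 48 hours of compound exposure at 37 degrees C was determined by luminescence with CellTiter-Glo, and concentration-effect curves were then fitted and categorized.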
KB-3-1 tox = qHTS assay for MDR1-selective chemotherapeutics: Primary screen using the parental adenocarcinoma cell KB-3-1; AID 1347075, 2019; Potency, µM (titrated, usually from 46.1 µM), actives largely listed as cytotoxic; KB-3-1 viability, CellTiter-Glo ATP luminescence, 72 h; 400,000 tested, 1.4% active; further: on the % scale 0 is the no-effect control and ±100 the full control effect; nearly all actives have a fitted effect of over 60% in size
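Here the drug-naive KB-3-1 line serves as comparator for MDR sub-line selectivity; cells received compound titrations, 72 h at 37 °C, then CellTiter-Glo readout.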
* marks the source's active call; other numbers are inactive results; i = inactive; ? = inconclusive; · = no result shown; [ ] = remark or other dose. In the library only some 7.9% were active in any assay of this set; here they are far more common. The call rests on the fitted dose curve; in most records, active means well fitted curve in the direction sought with a large enough effect; inconclusive means small, poorly fitted or top-dose-only effect, or another doubt; inactive means no such curve, though single readings can be large; an effect the other way counts as inactive or inconclusive. Potency means the concentration at half of the fitted maximal effect.

SMILES	SW480 rereplic	HT1080 IDH1KD tx	KB-V1 cytotox	MCF10A rereplic	HT1080-NT tox	KB-3-1 tox
CCCCn1c(=O)[nH]c(=O)c2c1nc(-c1ccc(OCCC)c(OCC)c1)n2CCOC	6%	-17%	i	23µM*	-6%	i
CN(C)/C=N/C(=S)Nc1ccc(Cl)cc1Cl	21µM*	3%	i	?	2%	i
Cc1cc(NCCCn2ccnc2)n2nc(C)c(-c3ccccc3)c2n1	0%	?	?	0%	?	i
O=C(N/N=C/c1cccs1)C1COc2ccccc2O1 (stereo not given)	-4%	?	?	-5%	?	i
Cc1ccc(C)c(S(=O)(=O)N2CCCC2CNC(=O)C(=O)NC2CCCCCC2)c1 (stereo not given)	0%	12%	i	28%	8%	i
Cc1ccc(S(=O)(=O)Nc2ccc(C(=O)N3CCCC3)cc2)cc1	-7%	8%	?	-33%	4%	i
CC(C)Sc1ncc(Cl)c(C(=O)N(Cc2ccc(N(C)C)cc2)C2CCS(=O)(=O)C2)n1 (stereo not given)	·	·	i	·	·	i
O=C1COc2ccccc2N1Cc1c(F)cccc1Cl	50%	8%	i	23µM*	-2%	i
Cc1cc(OCCCCCNCCO)cc(C)c1Cl	?	16µM*	i	?	?	i
Nc1c(C(=O)NCc2ccccc2)c2nc3ccccc3nc2n1CCCN1CCOCC1	18µM*	?	i	18µM*	?	i
Cc1cc2oc(=O)cc(CN(C)Cc3ccccc3)c2cc1C	·	?	i	·	-17%	i
CSc1ccccc1OCc1cc(C(=O)NCCC2=CCCCC2)no1	2%	-19%	23µM*	9%	?	i
Cc1nn(C)c(C(=O)Nc2ccn(Cc3c(F)c(F)cc(F)c3F)n2)c1[N+](=O)[O-]	-1%	12%	13µM*	12%	2%	i
N#CC1=C(SCC(=O)NC2CC2)NC(=O)C(C#N)C12CCCCC2 (stereo not given)	-4%	1%	i	20%	10%	i
CCOC(=O)/C(C#N)=C1/C=CN(Cc2ccccc2)C=N1	0%	-3%	13µM*	12%	?	i
CN(Cc1nc2ccccc2c(=O)[nH]1)C(=O)c1cc(-c2ccc(Br)cc2)nc2ccccc12	21%	-27%	15µM*	?	-15%	i
CC(=O)N1CCN(c2ccc(NC(=O)c3ccccc3Cl)cc2)CC1	7%	11%	i	3%	21%	i
COc1ccc(-c2nc3c(C#N)c[nH]n3c2NC2CCCCC2)c(OC)c1	·	·	i	·	·	i
Fc1ccc(N2CCN(c3ncnc4c3nnn4Cc3ccccc3Cl)CC2)cc1	-2%[9.22 µM]	10%	i	?	5%	?
O=C(CCn1cnc2ccccc2c1=O)NCc1ccccc1	·	·	i	·	·	i
COc1cccc(C2NC(=S)NC(C)=C2C(=O)c2ccccc2)c1OC (stereo not given)	5.8µM*	1.5µM*	?	?	2.3µM*	1.8µM*
Cc1ccc(C)c(N2CCN(C(=O)c3cc4c(C)nc5ccccc5c4o3)CC2)c1	-9%	-1%	i	21µM*	3%	i
CCOc1cc(/C=N/N=C(N)N)ccc1OCc1ccc(Cl)cc1	?	?	?	18µM*	?	?
Fc1ccc(CNCc2ccccc2C(F)(F)F)cc1	18µM*	4%	i	-1%	2%	i
CNc1c(NC(=O)c2cc(OC)cc(OC)c2)c(=O)oc2ccccc12	·	·	i	·	·	i
CCc1nnc(NC(=O)c2ccc(COc3ccccc3)o2)s1	-2%	12%	15µM*	13%	?	i

Screening results deposited in PubChem by National Center for Advancing Translational Sciences (NCATS).
